# Experiments:
# Experiment in all cases: DAPPL (digital affinity profiling via proximity ligation, sequencing); 10 mM Tris-HCl pH 7.5, 50 mM NaCl, 1 mM DTT, 4% glycerol, room temperature, 30 min; GST-TFs on glutathione beads, 16-mer random dsDNA library, 0.1% formaldehyde crosslink after washing; high values mean tight binding
# [1] = biological target: T1, FEV (Homo sapiens, UniProt Q99581 1-238); settings: protein: recombinant; tags: N-terminal GST; dsDNA, one strand shown
# T1 sequence: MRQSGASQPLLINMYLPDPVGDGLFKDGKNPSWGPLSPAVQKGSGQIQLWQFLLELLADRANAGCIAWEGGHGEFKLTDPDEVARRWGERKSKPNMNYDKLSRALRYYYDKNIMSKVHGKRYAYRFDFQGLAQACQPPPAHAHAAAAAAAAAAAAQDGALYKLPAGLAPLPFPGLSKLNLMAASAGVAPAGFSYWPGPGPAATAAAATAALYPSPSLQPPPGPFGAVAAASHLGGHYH
# Method in brief: (§1)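 Binding signal is defined as a hexamer's read frequency for one factor over its frequency for the tag-only sample. To obtain reads, GST-fused human transcription factors were expressed in yeast, captured on glutathione beads, barcoded with DNA and pooled with that sample. Pools met 200 nmole of a 16-mer random double-stranded DNA library in Tris/NaCl/DTT/glycerol buffer for 30 min at room temperature before washing, 0.1% formaldehyde crosslinking, proximity ligation (BsaI/T4 ligase, 1 h, 37 °C), PCR and Illumina NextSeq500 sequencing.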
# [2] = biological target: ETV5 (Homo sapiens, UniProt P41161 1-510); settings: protein: recombinant; tags: N-terminal GST; dsDNA, one strand shown
# Chain of ETV5 (P41161 whole entry): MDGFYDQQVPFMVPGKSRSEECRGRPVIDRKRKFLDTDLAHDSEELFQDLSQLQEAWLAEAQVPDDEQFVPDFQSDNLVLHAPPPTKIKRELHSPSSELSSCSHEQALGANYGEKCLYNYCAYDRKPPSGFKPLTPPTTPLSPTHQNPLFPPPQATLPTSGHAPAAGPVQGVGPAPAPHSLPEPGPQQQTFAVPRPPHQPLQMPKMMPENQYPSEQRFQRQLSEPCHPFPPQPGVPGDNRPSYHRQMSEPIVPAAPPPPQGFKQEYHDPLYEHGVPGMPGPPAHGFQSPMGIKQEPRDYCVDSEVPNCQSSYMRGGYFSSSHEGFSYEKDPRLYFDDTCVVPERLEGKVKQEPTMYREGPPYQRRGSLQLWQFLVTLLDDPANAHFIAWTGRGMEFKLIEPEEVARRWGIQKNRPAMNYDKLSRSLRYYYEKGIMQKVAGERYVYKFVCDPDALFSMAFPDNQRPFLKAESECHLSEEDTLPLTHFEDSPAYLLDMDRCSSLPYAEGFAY
# Method in brief: as §1
# [3] = biological target: HSF1 (Homo sapiens, UniProt Q00613 1-529); settings: protein: recombinant; tags: N-terminal GST; chain copies: 3; dsDNA, one strand shown
# Chain of HSF1 (Q00613 whole entry): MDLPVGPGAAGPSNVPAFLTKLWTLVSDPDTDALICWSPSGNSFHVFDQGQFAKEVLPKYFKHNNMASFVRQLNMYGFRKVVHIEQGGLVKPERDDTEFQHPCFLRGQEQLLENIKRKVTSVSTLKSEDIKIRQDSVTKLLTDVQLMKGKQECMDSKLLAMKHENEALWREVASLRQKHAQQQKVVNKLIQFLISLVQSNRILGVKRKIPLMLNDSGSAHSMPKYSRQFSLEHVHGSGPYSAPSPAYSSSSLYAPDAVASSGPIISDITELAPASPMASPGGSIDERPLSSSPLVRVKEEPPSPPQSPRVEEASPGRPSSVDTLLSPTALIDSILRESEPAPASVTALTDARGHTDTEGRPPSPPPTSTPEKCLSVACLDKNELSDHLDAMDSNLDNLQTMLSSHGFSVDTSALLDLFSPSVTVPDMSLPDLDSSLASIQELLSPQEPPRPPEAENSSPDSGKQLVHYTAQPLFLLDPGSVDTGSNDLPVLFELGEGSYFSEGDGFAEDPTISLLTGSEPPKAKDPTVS
# Method in brief: as §1
# [4] = biological target: T2, SPIC (Homo sapiens, UniProt Q8N5J4 1-248); settings: protein: recombinant; tags: N-terminal GST; dsDNA, one strand shown
# T2 sequence: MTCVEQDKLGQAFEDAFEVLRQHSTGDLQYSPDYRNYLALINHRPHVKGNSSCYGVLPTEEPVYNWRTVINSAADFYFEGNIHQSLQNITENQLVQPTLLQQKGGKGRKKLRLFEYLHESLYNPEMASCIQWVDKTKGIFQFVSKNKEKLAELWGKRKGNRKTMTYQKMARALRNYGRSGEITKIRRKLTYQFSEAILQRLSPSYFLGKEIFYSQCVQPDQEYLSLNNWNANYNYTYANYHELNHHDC
# Method in brief: as §1
# [5] = biological target: ELF4 (Homo sapiens, UniProt Q99607 1-663); settings: protein: recombinant; tags: N-terminal GST; dsDNA, one strand shown
# Chain of ELF4 (Q99607 whole entry): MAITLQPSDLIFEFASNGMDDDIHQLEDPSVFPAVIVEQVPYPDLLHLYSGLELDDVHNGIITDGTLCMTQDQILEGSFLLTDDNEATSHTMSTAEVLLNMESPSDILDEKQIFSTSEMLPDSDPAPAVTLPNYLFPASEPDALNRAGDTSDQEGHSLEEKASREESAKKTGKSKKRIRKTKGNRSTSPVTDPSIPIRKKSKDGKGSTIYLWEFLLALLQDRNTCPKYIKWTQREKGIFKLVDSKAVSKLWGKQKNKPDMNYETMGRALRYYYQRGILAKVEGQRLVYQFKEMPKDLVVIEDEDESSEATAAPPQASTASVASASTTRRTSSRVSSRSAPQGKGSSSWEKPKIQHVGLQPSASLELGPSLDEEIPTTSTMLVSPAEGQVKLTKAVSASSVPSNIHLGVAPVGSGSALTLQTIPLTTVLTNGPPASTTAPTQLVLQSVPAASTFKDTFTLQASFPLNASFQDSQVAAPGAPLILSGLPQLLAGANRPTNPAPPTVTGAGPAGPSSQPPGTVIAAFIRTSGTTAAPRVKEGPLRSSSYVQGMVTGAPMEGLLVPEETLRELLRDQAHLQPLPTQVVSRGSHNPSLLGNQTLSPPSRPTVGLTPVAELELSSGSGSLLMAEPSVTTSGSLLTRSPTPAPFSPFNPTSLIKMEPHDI
# Method in brief: as §1
# [6] = biological target: T3, ELK4 (Homo sapiens, UniProt P28324-2 1-405); settings: protein: recombinant; tags: N-terminal GST; dsDNA, one strand shown
# T3 sequence: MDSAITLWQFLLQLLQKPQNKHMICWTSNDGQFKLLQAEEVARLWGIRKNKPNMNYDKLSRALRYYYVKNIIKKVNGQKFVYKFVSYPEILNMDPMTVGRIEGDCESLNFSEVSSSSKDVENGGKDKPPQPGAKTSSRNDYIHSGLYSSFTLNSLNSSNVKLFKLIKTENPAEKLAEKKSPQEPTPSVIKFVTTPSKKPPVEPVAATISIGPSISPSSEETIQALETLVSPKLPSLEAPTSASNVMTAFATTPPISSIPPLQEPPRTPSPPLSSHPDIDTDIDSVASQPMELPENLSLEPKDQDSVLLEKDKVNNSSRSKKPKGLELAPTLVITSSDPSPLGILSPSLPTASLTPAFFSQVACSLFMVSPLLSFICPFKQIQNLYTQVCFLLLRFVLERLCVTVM
# Method in brief: as §1
# [7] = biological target: T4, ETV2 (Homo sapiens, UniProt O00321 1-342); settings: protein: recombinant; tags: N-terminal GST; dsDNA, one strand shown
# T4 sequence: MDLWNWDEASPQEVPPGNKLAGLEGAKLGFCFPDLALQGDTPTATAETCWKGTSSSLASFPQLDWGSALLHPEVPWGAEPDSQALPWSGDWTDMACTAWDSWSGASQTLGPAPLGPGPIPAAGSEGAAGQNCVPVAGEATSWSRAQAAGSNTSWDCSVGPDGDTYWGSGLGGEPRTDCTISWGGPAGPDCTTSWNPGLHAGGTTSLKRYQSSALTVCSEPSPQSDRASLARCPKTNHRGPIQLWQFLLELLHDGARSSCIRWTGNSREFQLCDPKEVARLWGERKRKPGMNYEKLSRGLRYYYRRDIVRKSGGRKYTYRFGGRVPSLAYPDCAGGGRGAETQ
# Method in brief: as §1
# [8] = biological target: T5, ELF3 (Homo sapiens, UniProt P78545 1-371); settings: protein: recombinant; tags: N-terminal GST; dsDNA, one strand shown
# T5 sequence: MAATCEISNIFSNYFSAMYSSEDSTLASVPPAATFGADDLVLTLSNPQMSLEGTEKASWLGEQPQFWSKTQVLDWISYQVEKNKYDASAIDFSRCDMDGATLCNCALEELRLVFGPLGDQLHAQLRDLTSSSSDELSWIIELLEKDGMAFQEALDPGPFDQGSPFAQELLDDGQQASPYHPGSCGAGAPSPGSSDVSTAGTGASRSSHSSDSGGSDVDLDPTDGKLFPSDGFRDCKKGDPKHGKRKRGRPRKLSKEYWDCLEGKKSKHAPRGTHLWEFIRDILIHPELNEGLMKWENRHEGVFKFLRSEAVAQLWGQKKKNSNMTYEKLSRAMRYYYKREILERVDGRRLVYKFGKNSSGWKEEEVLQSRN
# Method in brief: as §1
# [9] = biological target: CRX (Homo sapiens, UniProt O43186 1-299); settings: protein: recombinant; tags: N-terminal GST; dsDNA, one strand shown
# Chain of CRX (O43186 whole entry): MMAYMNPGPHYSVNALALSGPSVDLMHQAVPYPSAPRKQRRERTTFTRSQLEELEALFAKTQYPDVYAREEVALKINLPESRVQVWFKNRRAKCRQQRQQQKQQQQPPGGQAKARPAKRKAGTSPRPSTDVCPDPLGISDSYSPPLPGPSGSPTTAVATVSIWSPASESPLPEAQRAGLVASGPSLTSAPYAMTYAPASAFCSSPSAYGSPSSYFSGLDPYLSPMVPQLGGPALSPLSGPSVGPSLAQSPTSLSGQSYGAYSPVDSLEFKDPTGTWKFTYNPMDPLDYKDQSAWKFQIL
# Method in brief: as §1
# [10] = biological target: ETV1 (Homo sapiens, UniProt P50549 1-477); settings: protein: recombinant; tags: N-terminal GST; dsDNA, one strand shown
# Chain of ETV1 (P50549 whole entry): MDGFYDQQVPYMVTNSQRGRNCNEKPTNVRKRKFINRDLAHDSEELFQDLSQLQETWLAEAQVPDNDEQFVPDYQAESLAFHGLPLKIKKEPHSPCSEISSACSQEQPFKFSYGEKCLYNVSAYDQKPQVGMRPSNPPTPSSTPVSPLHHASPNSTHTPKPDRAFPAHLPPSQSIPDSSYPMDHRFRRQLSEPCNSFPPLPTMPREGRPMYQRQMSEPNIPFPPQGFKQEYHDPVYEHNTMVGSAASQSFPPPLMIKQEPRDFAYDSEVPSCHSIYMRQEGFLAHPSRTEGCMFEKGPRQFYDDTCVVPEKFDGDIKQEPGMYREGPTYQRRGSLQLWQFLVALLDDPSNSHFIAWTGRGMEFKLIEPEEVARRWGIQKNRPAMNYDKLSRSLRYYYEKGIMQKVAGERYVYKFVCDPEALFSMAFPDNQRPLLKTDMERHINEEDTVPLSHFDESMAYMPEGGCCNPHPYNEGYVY
# Method in brief: as §1
sequence,measurement,setting,value
ATTCTG,binding signal,[1],"1.23 fold enrichment (6-mer frequency, TF over GST control)"
same,binding signal,[2],"1.29 fold enrichment (6-mer frequency, TF over GST control)"
same,binding signal,[3],"2.18 fold enrichment (6-mer frequency, TF over GST control)"
same,binding signal,[4],"1.11 fold enrichment (6-mer frequency, TF over GST control)"
same,binding signal,[5],"1.37 fold enrichment (6-mer frequency, TF over GST control)"
same,binding signal,[6],"1.38 fold enrichment (6-mer frequency, TF over GST control)"
same,binding signal,[7],"1.43 fold enrichment (6-mer frequency, TF over GST control)"
same,binding signal,[8],"1.08 fold enrichment (6-mer frequency, TF over GST control)"
same,binding signal,[9],"1.5 fold enrichment (6-mer frequency, TF over GST control)"
same,binding signal,[10],"1.45 fold enrichment (6-mer frequency, TF over GST control)"

# — article PMC7862700, “An all-to-all approach to the identification of sequence-specific readers for epigenetic DNA modifications on cytosine”
